Compounds with a hit are over-represented: about 9.3% of the library has one in this group of screens.
HCV inhibitor: qHTS Assay for Inhibitors of Hepatitis C Virus (HCV) | Huh7.5.1 HCVcc-Cre infection, luciferase reporter, 44 h | Potency, µM (top dose mostly 41.8 µM), for inactives: top-dose activity change, negative = inhibition, hits mostly inhibitors | 340,000 compounds, 3.4% hits | AID 651820, 2012; further: potency means the concentration at half of the fitted maximal effect
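Compounds are dispensed onto cells plated 4 h earlier at 1,000 per well, with HCVcc-Cre virus (about 0.5 moi) added next. Following 44 h of culture, luminescent signal is measured for 15 sec after 15 min with substrate at room temperature.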
VACV Venus inh: qHTS for Stage-Specific Inhibitors of Vaccinia Orthopoxvirus: Venus Reporter Primary qHTS; Vaccinia virus Venus reporter expression, fluorescence; Potency, µM (titrated, usually from 36.5 µM), without a hit: at the highest dose activity change, negative = inhibition, most hits filed as inhibitors; 330,000 compounds, 0.46% hits; AID 720580, 2013; calls by dose curve; tested in A549 cells; further: potency means the concentration at half of the fitted maximal effect; nearly all actives have a fitted effect of over 30% in size
FMDV antiviral: High Throughput Screening for Foot and Mouth Disease Virus Antivirals | 410,000 compounds, 1.2% hits | AID 1159524, 2015 | FMDV antiviral cell-based qHTS | Potency, µM (top dose mostly 57.9 µM), for the others: at the highest dose activity change, negative = inhibition, most hits filed as inhibitors; calls by dose curve; tested in HEK293T cells; further: read-out not given here; potency means the concentration at half of the fitted maximal effect; nearly all actives have a fitted effect of over 45% in size
Sm TGR inh: qHTS Assay for the Inhibitors of Schistosoma Mansoni Peroxiredoxins | purified TGR, DTNB reduction, TNB absorbance 405 nm | Potency, µM (highest dose often 114 µM), for inactives: at the highest dose activity change, negative = inhibition, actives largely listed as inhibitors | 360,000 compounds, 3% hits | AID 485364, 2010; further: potency means the concentration at half of the fitted maximal effect; nearly all actives have a fitted effect of over 60% in size
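TGR 20 nM + NADPH 100 uM (dispensed conc.), cpd preinc 15 min RT; start with NADPH (500 uM addition) then DTNB (15 mM addition). Kinetic TNB absorbance, 405 nm filter. Four-parameter Hill fit across titration.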
HCMV inh: qHTS Assay for inhibitors of the human cytomegalovirus (HCMV); HFF cells, HCMV-luciferase reporter, 72 h; active compounds read low; activity change, negative = inhibition, % at 57.5 µM; 410,000 compounds, 4.5% hits; in the data active means activity change below about -60%; inconclusive means no clear call, values can overlap the other calls; inactive means above about -39%
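Screen run at 2 compound doses on HFFs infected with reporter HCMV, MOI 1 PFU/cell. Luciferase activity from cell lysates at 72 h post infection gave inhibition relative to buffer-only and Salinomycin wells.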
VACV mCherry inh: qHTS for Stage-Specific Inhibitors of Vaccinia Orthopoxvirus: mCherry Reporter Primary qHTS. Vaccinia virus mCherry reporter infection, fluorescence. AID 720579, 2013. Potency, µM (series often up to 36.5 µM), without a hit: at the top dose activity change, negative = inhibition, actives largely listed as inhibitors. 310,000 compounds, 0.63% hits; calls by dose curve; tested in A549 cells; further: potency means the concentration at half of the fitted maximal effect; nearly all actives have a fitted effect of over 35% in size
Numbers without * were called inactive; i = inactive; ? = inconclusive; nt = not tested or not shown; + = active, no number; ! = not active in a repeat; [ ] = remark or other dose. Unless noted, the call rests on the fitted dose curve; in most records, active means well fitted curve in the direction sought with a large enough effect; inconclusive means small, poorly fitted or top-dose-only effect, or another doubt; inactive means no such curve, though single readings can be large; an effect the other way counts as inactive or inconclusive. On the % scale 0 is the no-effect control and ±100 the full control effect.

SMILES | HCV inhibitor | VACV Venus inh | FMDV antiviral | Sm TGR inh | HCMV inh | VACV mCherry inh
O=C(CSc1n[nH]c(-c2ccccn2)n1)Nc1ccc(Cl)cc1 | 5.01µM* | -26.2% | -16.4% | -20.2% | -95.6* | 7.94µM*
O=C(c1cccc([N+](=O)[O-])c1)N1CCN(c2cccc(Cl)c2)CC1 | ? | -27.9% | ? | -4.2% | 5.7 | i
CCC(C(=O)Nc1ccc2c(c1)OCCO2)n1c(=O)[nH]c2ccccc2c1=O (stereo not drawn) | 9.3% | -18.8% | -1.8% | 0.5% | -73.2* | -11.6%
Cc1ccc(NC(=O)CSc2nnc(-c3nnn(-c4ccc(F)cc4)c3C)o2)cc1Br | nt | -5.5% | 3.1% | -6.6% | 32.3 | -10.1%
CCn1c(=O)c([N+](=O)[O-])c(NCCc2ccc(OC)c(OC)c2)c2ccccc21 | ? | -13.9% | 22.4µM* | 6.8% | -71.8* | -8.7%
CCOC(=O)c1ccccc1NC(=O)c1ccc(F)cc1 | -9.2% | -1.9% | -21.8% | -32.9% | 14.1 | -1.7%
CCOC(=O)c1cnn(-c2ccc(Cl)cc2)c1C1CCN(C(=O)OC(C)(C)C)CC1 | 12.6µM* | -29.1% | ? | -4.9% | -23.7 | ?
CCOc1ccc(-n2nnnc2-c2nc3ccccc3s2)cc1 | 5.6% | -7.5% | ? | -4.5% | -16.5 | -14.5%
C/C(=N\NC(=O)c1cc(-c2cccs2)nc2ccccc12)c1ccccn1 | 0.562µM* | nt | ? | 7.8% | -100.6* | nt
CC(C)N1CCc2c(sc(NC(=O)CCS(=O)(=O)c3ccccc3)c2C#N)C1 | ? | -18.8% | 0.0% | 14.1µM* | 14.3 | -20.6%
CSc1ccccc1OCc1cc(C(=O)N(C)CC2COCCO2)no1 (stereo not drawn) | nt | -8.5% | 16.8% | 2.5% | 17.3 | i
COc1ccc(CNC(=O)c2sc3nc4n(c(=O)c3c2C)CCCCC4)cc1 | nt | -6.0% | 22.4µM* | 8.91µM* | 16.0 | 0.8%
CC(=O)NC(CC(=O)NC(C)c1ccc(Cl)cc1Cl)c1ccccc1 (stereo not drawn) | 10.0% | -7.7% | 3.9% | -15.2% | -12.7 | i
CCN(CC)CCN(C(=O)CCS(=O)(=O)c1ccccc1)c1nc2cc(OC)c(OC)cc2s1 | 5.9% | -13.1% | -2.3% | 14.1µM* | 7.1 | -28.5%
CCCCCCC(O)(c1ccc(OC)cc1)C(CN1CCOCC1)c1ccccc1 (stereo not drawn) | ? | -16.0% | -29.6% | -10.3% | -69.3* | -2.8%
O[C@@H]1CN(CC2CCCCC2)[C@@H](c2ccccc2)C[C@H]1n1cc(C2CC2)nn1 | nt | ? | -19.3% | nt | -21.4 | -3.8%
CCN(CC)CCCNC(=S)N(CCCO)Cc1cc2cc3c(cc2[nH]c1=O)OCO3 | 15.4% | nt | -13.9% | -2.1% | -30.0 | nt
Cc1cc(SCc2ccc(F)cc2)nc(=O)[nH]1 | -5.2% | nt | 0.8% | -17.0% | -3.8 | nt
COCCCNC(=O)c1cnn(-c2ccccc2Cl)c1C1CCN(C(=O)OC(C)(C)C)CC1 | nt | -1.8% | -4.8% | 3.1% | + | -11.2%
COCCNC(=O)c1ccc(C2SCC(=O)N2Cc2ccco2)cc1 (stereo not drawn) | -3.3% | nt | -5.3% | 22.4µM* | -0.3 | nt
Cc1ccc(-c2nc(Nc3ccc(O)cc3)c3ccccc3n2)cc1 | 7.08µM* | -26.3% | 34.7% | -2.8% | 35.8 | ?
Cc1ccc(N2NC(=O)/C(=C\c3cc4c(cc3[N+](=O)[O-])OCO4)C2=O)cc1C | 6.8% | -9.6% | 12.6µM* | ? | 102.1 | i
CCOc1cc(CNCCc2c[nH]c3ccccc23)cc(Cl)c1OCC(N)=O | ? | nt | -23.2% | -30.0% | 3.7 | nt
CCOC(=O)c1c(NC(=O)C(C)OC(=O)C2=COCCO2)sc2c1CCCC2 (stereo not drawn) | 12.6µM* | nt | -27.2% | -0.1% | nt | nt
Cc1ccccc1C(=O)Nc1ccc(Br)cn1 | ? | -30.0% | nt | -13.1% | 27.5 | ?
SMILES | HCV inhibitor | VACV Venus inh | FMDV antiviral | Sm TGR inh | HCMV inh | VACV mCherry inh
Cc1cccc(NC(=S)N(CCCN2CCOCC2)Cc2cn(C)c3ccccc23)c1 | -25.3% | -13.2% | -8.3% | -5.7% | -89.0* | -8.8%
COc1ccc(N2C3=C(CC4=C2CC(C)(C)CC4=O)C(=O)CC(C)(C)C3)cc1 | ? | -25.7% | nt | ? | -98.8* | ?
CCCCN1C(=O)NC(=O)/C(=C/c2cnc(SC)nc2)C1=O | 18.7% | 0.1% | 0.0% | 7.08µM* | 88.6 | nt
C/C(=N\NC(=O)C(c1ccccc1)c1ccccc1)c1ccc(O)cc1 | -15.4% | nt | -23.2% | -14.0% | 21.6 | nt
O=C(CCl)N1c2ccccc2Sc2ccc3ccccc3c21 | nt | 10µM* | 31.6µM* | nt | nt | ?
Cc1nc(SCC(=O)Nc2c(C)n(C)n(-c3ccccc3)c2=O)c(C#N)c(C)c1C | -26.8% | nt | 9.3% | -9.9% | -21.6 | nt
CCCOC(=O)c1c(C)oc2c1cc(NS(=O)(=O)c1ccc(OCC)cc1)c1ccccc12 | nt | ? | 7.4% | -3.8% | -96.1* | ?
CCCCNc1nc2c(S(=O)(=O)c3ccc(C)c(C)c3)nnn2c2ccsc12 | nt | -22.3% | -1.2% | 1.2% | 13.4 | -13.4%
CC1CCc2c(sc3nnn(Cc4cccc(C(=O)OC(C)C)c4)c(=O)c23)C1 (stereo not drawn) | nt | -2.6% | -17.3% | 0.7% | -0.4 | 3.5%
CCOC(=O)CC1(CCc2ccccc2)Oc2ccccc2N1S(=O)(=O)c1ccc(C)cc1 (stereo not drawn) | nt | 0.0% | 0.0% | nt | ? | -27.1%
C[C@@H]1CN([C@@H](C)CO)C(=O)CCCn2cc(nn2)CO[C@H]1CN(C)C(=O)Nc1cccc2ccccc12 | nt | nt | nt | nt | 27.8 | nt
O=C(NN=Cc1ccc2c(c1)OCO2)NN=Cc1ccc2c(c1)OCO2 | 14.5% | -11.8% | 14.2% | nt | 5.0 | -17.5%
FC(F)Oc1ccc(-c2csc(NNC3=NCCCCC3)n2)cc1 | ? | -12.7% | 28.2µM* | -0.8% | -15.7 | -6.5%
O=C(COC(=O)c1ccccc1S(=O)(=O)N1CCCCC1)NCC(F)(F)F | -3.2% | -4.0% | 24.9% | -16.0% | 19.4 | -11.1%
CC(=O)NC1=C(N(C)C2CCS(=O)(=O)C2)C(=O)c2ccccc2C1=O (stereo not drawn) | -58.0% | -1.2% | 12.6µM* | ? | -32.8 | -10.5%
CC(C)N1CCN(Cc2ccc(C#CC(C)(C)O)cc2)CC1CCO (stereo not drawn) | 1.8% | -16.4% | -7.5% | 18.5%[57.1 µM] | ? | 0.0%
O=C(c1ccco1)N1CCN(C2CC(=O)N(c3ccc(F)c(Cl)c3)C2=O)CC1 (stereo not drawn) | 3.5% | 3.7% | 25.6% | 20µM* | -2.7 | -24.6%
Cc1ccc(NC(=O)Nc2cccnc2)cc1Cl | ? | -20.8% | 17.5% | 6.7% | ? | -16.8%
